Compound activity: PubChem BioAssay, National Center for Advancing Translational Sciences (NCATS)
Rows were chosen to be rich in hits. Some 6.6% of all compounds tested hit in one or more screens of this group.
TGFb inhibitor: blocks TGF-b signaling. HepG2 CAGA-GFP TGF-b/SMAD3 reporter, GFP fluorescence, 18 h; TGF-beta stimulated, 500 pg/mL final. Potency, µM (highest dose often 46.1 µM), for the others: top-dose activity, negative = inhibition, actives largely listed as inhibitors. 410,000 compounds, 1.2% hits. AID 588855; also: % is scaled to controls: 0 for no effect and ±100 for the full control effect; nearly all actives have a fitted effect of over 65% in size
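GFP signal (ex488/em500-530) from TGF-beta-stimulated HEPG2 CAGA-GFP cells, 500 pg/mL final, 18 h at 37 degrees C in DMEM plus 1% FBS, normalized to unstimulated and DMSO-stimulated controls.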
HepG2 tox: counter-screen for TGF-b inhibitors: cytotoxicity in HepG2 cells; HepG2 CAGA-GFP viability, ATP luminescence, 18 h; Potency, µM (titrated, usually from 46.1 µM), inactives show at the top dose activity change, negative = cytotoxicity, usual class: cytotoxic; 410,000 compounds, 0.76% hits; AID 588856
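CellTiter-Glo luminescence gave cytotoxicity after 18 hours at 37 degrees C. The cells were HepG2 CAGA-GFP in 1% FBS DMEM, stimulated with 500 pg/mL TGF-beta after compound addition. %Activity was normalised to no-cell wells (complete cell-killing) and DMSO (no toxicity), and curves were fitted and classified.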
KB-V1 cytotox: kills drug-selected multidrug resistant KB-V1 cells; AID 1347076; 400,000 compounds, 3.4% hits; Potency, µM (doses to about 46.1 µM), hits mostly cytotoxic; KB-V1 MDR cells viability, CellTiter-Glo, 72 h; also: % is scaled to controls: 0 for no effect and ±100 for the full control effect; nearly all actives have a fitted effect of over 60% in size
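Potencies derive from concentration-effect curves fitted to normalized luminescence (CellTiter-Glo) of KB-V1 cells treated for 72 h at 37 degrees C in phenol-red-free DMEM containing 10% FBS.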
HT1080-NT tox: kills 2HG-producing HT-1080-NT fibrosarcoma cells | HT-1080-NT fibrosarcoma viability, CellTiter-Glo ATP luminescence, 48 h | Potency, µM (series often up to 46.1 µM), for inactives: at the highest dose activity, negative = less viability, actives largely listed as cytotoxic | 360,000 compounds, 1.6% hits | AID 686970;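 also: NT is the 2HG producing partner of a matched IDH1 knockdown line; 0% = DMSO-treated cells and -100% = media-only wells without cells; nearly all actives have a fitted effect of over 55% in size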
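Viability of the 2HG-overproducing fibrosarcoma line after 48 hours of compound exposure at 37 degrees C was determined by luminescence with CellTiter-Glo, and concentration-effect curves were then fitted and categorized.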
KB-3-1 tox: KB-3-1 parental cell cytotoxicity; KB-3-1 viability, CellTiter-Glo ATP luminescence, 72 h; Potency, µM (top dose mostly 46.1 µM), usual class: cytotoxic; 400,000 compounds, 1.4% hits; AID 1347075; also: % is scaled to controls: 0 for no effect and ±100 for the full control effect; nearly all actives have a fitted effect of over 60% in size
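Here the drug-naive KB-3-1 line serves as comparator for MDR sub-line selectivity; cells received compound titrations, 72 h at 37 °C, then CellTiter-Glo readout.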
HT1080 IDH1KD tx: HT-1080 IDH1 knockdown cell toxicity (counter line). HT-1080 IDH1 knockdown viability, ATP luminescence, 48 h. Potency, µM (series often up to 46.1 µM), without a hit: top-dose activity, negative = toxicity, usual class: cytotoxic. 360,000 compounds, 2% hits. AID 686971;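 also: 0% = DMSO wells and -100% = cell-free medium wells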
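% activity derives from luminescence (CellTiter-Glo), normalised to DMSO and no-cell wells. HT-1080-IDH1KD cells, 750/well, had 48 h compound exposure at 37 °C.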
Numbers without * were called inactive; i = inactive; ? = inconclusive; . = no result given; ! = not active in a repeat. Calls follow the shape of the dose curve; as a rule, active = well fitted curve in the direction sought with a large enough effect; inconclusive = small, poorly fitted or top-dose-only effect, or another doubt; inactive = no such curve, though single readings can be large; an effect the other way counts as inactive or inconclusive. Potency is read from the fitted curve at half-maximal effect.

SMILES	TGFb inhibitor	HepG2 tox	KB-V1 cytotox	HT1080-NT tox	KB-3-1 tox	HT1080 IDH1KD tx
O=C1CN=C(c2ccccc2)c2cc(Cl)ccc2N1Cc1ccc(Cl)cc1	?	-38%	15µM*	.	?	.
CNCC[C@H](Oc1cccc2ccccc12)c1cccs1	?	13µM*!	?	?	?	?
CCCCCn1c(=O)c(C(=O)Nc2cnccn2)c(O)c2ccccc21	?	5%	16µM*	-16%	?	-26%
CCOC(=O)c1cnc(SCc2ccc(Cl)c(Cl)c2)nc1N1CC1	0%	-21%	8.2µM*	?	i	9.2µM*
Cc1cccc(-n2nc(C)c3c2NC(=O)CSC3c2ccccc2Cl)c1 (stereo unspecified)	?	-16%	i	.	i	.
C=C1C(=O)OC2CC(C)C3C=CC(=O)C3(C)C(O)C12 (stereo unspecified)	3.2µM*	-118%	3.7µM*	1.8µM*	3.3µM*	0.82µM*
CCn1cc(C(=O)NCCc2ccc(OC)c(OC)c2)c(=O)c2cc(S(=O)(=O)N(C)C3CCCCC3)ccc21	?	-5%	i	.	i	.
Cc1nn(Cc2cccc(C(=O)NC(C)c3ccc(C(C)(C)C)cc3)c2)c(C)c1[N+](=O)[O-] (stereo unspecified)	-14%	-5%	6.5µM*	-19%	?	?
COc1ccc(C2=C(C(C)=O)Sc3nnc(-c4ccc(C)cc4)n3N2C(C)=O)cc1OC	?	-16%	.	.	.	.
COc1cc(/C=C2\C[C@H]3[C@@H]4CC=C5C[C@@H](N6CCCC6)CC[C@]5(C)[C@H]4CC[C@]3(C)[C@H]2O)cc(OC)c1OC	-9%	-35%	2.9µM*	-11%	i	-22%
COc1ccc(OC)c(CC(=O)O)c1	-3%	-2%	i	6%	i	0%
C[n+]1c2cc(N)ccc2cc2ccc(N)cc21	-100%	-28%	16µM*	2.3µM*	10µM*	2.3µM*
COc1ccc2c(c1)C(NC(C)=O)CCc1cc(OC)c(OC)c(OC)c1-2 (stereo unspecified)	-53%	-24%	0.37µM*	0.0058µM*	0.15µM*	?
CCCCCn1c(=O)c(C(=O)Nc2ccccc2S(N)(=O)=O)c(O)c2ccccc21	?	-16%	?	-17%	10µM*	?
Cc1nc2cc(OC(=O)N(C)Cc3cccc(-c4ccncc4)c3)ccc2s1	.	.	i	?	?	?
Oc1c(Br)cc(Br)cc1Br	-5%	2%	i	-28%	i	-1%
CC(C)c1ccc(OCC(=O)N2CCN(CCc3ccccn3)CC2)cc1	5%	0%	i	.	i	.
Cc1c(P(=S)(c2ccccc2)c2ccccc2)[n+]2ccccc2n1C/C=C/c1ccccc1	?	20µM*	i	.	10µM*	.
COc1ccc(CCNC(=O)CCc2c(C)nc3c(-c4ccc(F)cc4)c(C)nn3c2C)cc1OC	?	9%	i	.	i	.
COc1ccc(-[n+]2c(-c3ccccc3)cc(-c3ccc(C)cc3)cc2-c2ccccc2)cc1	7.1µM*	-33%	i	4.6µM*	2.6µM*	2.6µM*
CCNC(=O)CCSc1nc2cc(Cl)ccc2o1	?	3%	i	17%	i	16%
Cc1cccc(-c2nn3c(=O)cc(CN4CCN(C(=O)COc5ccc(Cl)cc5)CC4)nc3s2)c1	?	-16%	i	.	i	.
Cc1ccc(NC(=O)C2CCCN(C(=O)c3cnn(-c4ccccc4)c3-n3cccc3)C2)cc1 (stereo unspecified)	?	-9%	?	.	?	.
Cc1oc2ccc(O)c(CN3CCCCCC3)c2c1C(=O)Nc1cccc(Cl)c1C	?	-18%	.	.	.	.
CCOC(=O)[C@]12Cc3cc(Cl)ccc3[C@H]1N(C)C(=O)c1cc(OC)ccc12	.	.	4.1µM*	?	2.6µM*	?
